Calls of active or inactive are those of the source. Calls follow the shape of the dose curve; as a rule, active = well fitted cell-killing curve with a large enough effect; inconclusive = small, poorly fitted or top-dose-only effect; inactive = flat fitted curve, though single readings scatter.

The nature of this assay: Cell Viability - LYMP1-002 - Assay at 24 hr (AID 993). The settings on record: LYMP1-002 lymphoblastoid cells viability; series mostly up to 92.2 µM. The source says:
NIH Chemical Genomics Center [NCGC]
NIH Molecular Libraries Screening Centers Network [MLSCN]
National Institutes of Environmental Health Sciences [NIEHS]
National Toxicology Program [NTP]
We have developed a 1536-well cell-based assay for quantitative high throughput screening (qHTS) against a number of cell lines to determine in vitro cytotoxicity of small molecules. This particular assay uses a human lymphoblastoid cell line (LYMP1-002) purchased from Coriell Institute for Medical Research.
NCGC Assay Protocol Summary:
The CellTiter-Glo luminescent cell viability assay (Promega) is a homogeneous method to measure the number of viable cells in culture. The end point readout of this assay is based on quantitation of intracellular ATP, an indicator of metabolic activity, using the luciferase reaction. Luciferase catalyzes the oxidation of beetle Luciferin to oxyluciferin and light in the presence of ATP. The luminescent signal is proportional to amount of ATP present.
Using the CellTiter-Glo luminescent cell viability assay, the amount of cellular ATP was measured in the lymphoblastoid cell line with complete culture medium following compound treatment for 24 hours. The assay was performed in opaque white Kalypsys 1536-well plates. In the screen, tetraoctylammonium bromide was used as positive control. Library compounds were measured for their ability to cause acute toxicity in the cell line, as reflected by a decrease in intracellular ATP levels, in a concentration-dependent manner. […] AC50 values were determined from concentration-response data modeled with the standard Hill equation.
qHTS protocol for CellTiter Glo lymphoblastoid cellular assay
[Step] [Parameter] [Value] [Description]
1. Reagent; 5 uL; 2500 lymphoblastoid cells/well
2. Time; 5 hr; 37 C incubation
4. Controls; 23 nL; Tetraoctylammonium bromide 6.4pM to 92 uM
5. Time; 24 hr; 37 C incubation
6. Reagent; 5 uL; CellTiter Glo reagent
7. Time; 30 min; Room Temperature
8. Detection; Luminescence; Viewlux plate reader
Keywords: cell viability, cytotoxicity, lymphoblastoid cell line, luminescence, NTPHTS, NTPHTS_NCGC, NIEHS, DSSTox, MLSMR, MLSCN, NIH Roadmap, qHTS, NCGC
For the molecule `CC1=C2[C@@H]([C@H](C)CC[C@H]2/C=C(\C)C(=O)O)[C@H](O)C1`, the molecule was called inactive.

`CCOc1ccc2c(c1)C(C)=CC(C)(C)N2`: the outcome was inactive. For `Cc1ccccc1` the value was “inactive”.

As to `CC1=C(/C=C/C(C)=C/C=C/C(C)=C/CO)C(C)(C)CCC1`, the call was inactive.

Consider `O=S(=O)(O)O`, for which the call was inactive. Regarding `CCOC(C)=O`, the molecule was called inactive. `CCCCCCCC/C=C\CCCCCCCC(=O)O`: the molecule was classed as inactive. `O=C(O)CCC(=O)C(=O)O`: the call was inactive.

As to `CCCCCCCC(=O)O`, the result was inactive. Turning to `CC(O)CO` (stereo not given), the call was inactive. As to `IC(I)I`, the molecule was classed as inactive. Take `CC(C)=O`: the molecule was called inactive. For `CCCCC/C=C\C/C=C\CCCCCCCC(=O)O`, the outcome was inactive. Consider `Nc1ccn([C@H]2CS[C@@H](CO)O2)c(=O)n1`, for which the call was inactive. Turning to `O=CCCCC=O`, the molecule was classed as inactive.

For the origin of these results see PubChem BioAssay (NCATS).
